Inconclusive results are not listed. A call without a number means that no potency is given here. Active and inactive are the calls of the source. The call rests on the fitted dose curve; in most records, active means well fitted activation curve with a large enough effect in the signal ratio, with a control signal flat; inconclusive means small, poorly fitted or top-dose-only effect, or a change in a side signal; inactive means flat fitted curve, though single readings scatter; the % refers to the signal ratio.
These compounds were tested against Thyrotropin receptor (Homo sapiens) (UniProt P16473) (assay: Secondary Concentration-Response Assay for Agonists of the Thyroid Stimulating Hormone Receptor: HTRF Activity Detection). Settings: HEK293-TSHR cells, cAMP HTRF ratio, 30 min; series mostly up to 91.7 µM.
Method in brief: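 cAMP accumulation was detected by antibody-based HTRF, excitation 330 nm, emissions 615 and 660 nm. Compounds acted for 30 min at room temperature on stably TSHR-transfected HEK 293 cells, with phosphodiesterase inhibitor RO 20-1724 (100 uM) in the medium.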
Potency means the concentration at half of the fitted maximal effect.

Sequence of Thyrotropin receptor (Homo sapiens) (P16473 whole entry, looked up): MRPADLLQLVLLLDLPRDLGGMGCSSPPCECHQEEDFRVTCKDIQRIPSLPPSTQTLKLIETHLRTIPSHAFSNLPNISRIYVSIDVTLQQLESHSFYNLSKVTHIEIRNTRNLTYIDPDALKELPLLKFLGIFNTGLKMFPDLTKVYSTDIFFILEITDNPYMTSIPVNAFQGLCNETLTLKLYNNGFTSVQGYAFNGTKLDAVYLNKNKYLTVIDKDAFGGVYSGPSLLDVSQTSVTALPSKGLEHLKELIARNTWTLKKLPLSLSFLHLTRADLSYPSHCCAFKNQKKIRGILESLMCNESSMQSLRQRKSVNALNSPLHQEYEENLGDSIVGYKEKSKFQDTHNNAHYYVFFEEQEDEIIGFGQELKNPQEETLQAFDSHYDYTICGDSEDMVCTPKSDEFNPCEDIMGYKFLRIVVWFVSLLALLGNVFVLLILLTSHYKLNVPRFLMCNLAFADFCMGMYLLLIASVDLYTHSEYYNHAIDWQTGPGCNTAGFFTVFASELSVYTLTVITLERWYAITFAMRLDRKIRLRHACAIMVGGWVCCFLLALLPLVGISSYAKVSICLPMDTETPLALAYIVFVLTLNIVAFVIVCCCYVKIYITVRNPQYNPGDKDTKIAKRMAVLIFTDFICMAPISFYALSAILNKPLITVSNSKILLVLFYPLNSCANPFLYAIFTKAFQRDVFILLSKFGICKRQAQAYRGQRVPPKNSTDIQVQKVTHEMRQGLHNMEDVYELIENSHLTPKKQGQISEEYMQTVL

Row | SMILES | Potency | activation
1 | COc1ccc(-c2nc3ccc(NC(C)=O)cc3c(=O)n2Cc2ccccc2)cc1COc1ccc(NC(C)=O)cc1 | inactive | 
2 | COc1cc(OC)cc(C(=O)N(Cc2ccco2)Cc2cccs2)c1 | inactive | 
3 | COc1ccc(/C=N/NC(=O)c2ccn[nH]2)cc1COc1ccc(F)cc1 | inactive | 
4 | Cc1occc1-c1nnc(SCC(=O)NCc2ccco2)n1CC(C)C |  | 0.131% [at 0.00035 µM] (inactive)
5 | Cc1noc(/C=C/c2ccco2)c1S(=O)(=O)N1CCC(C(=O)NCc2ccco2)CC1 |  | -0.595% [at 0.00035 µM] (inactive)
6 | O=C1c2ccccc2NC(c2ccccc2O)N1Cc1ccco1 (stereo unspecified) | inactive | 
7 | CCOC(=O)C1C(=O)Nc2nc(C)nn2C1c1ccccc1 (stereo unspecified) |  | 2.16% [at 0.00035 µM] (inactive)
8 | CC(C)Oc1ccccc1C1Nc2ccccc2C(=O)N1c1ccc2c(c1)OCCO2 (stereo unspecified) | inactive | 
9 | CCOc1ccc(N(CC(=O)NCc2cccs2)S(=O)(=O)c2c(C)noc2C)cc1 |  | -0.0859% [at 0.00035 µM] (inactive)
10 | COc1cc(C2Nc3ccccc3C(=O)N2c2ccccc2OC)ccc1O (stereo unspecified) | inactive | 
11 | COc1ccc(CN(Cc2ccccc2)C(=O)c2ccccc2N)cc1COc1ccc(NC(C)=O)cc1 | 25.1 µM (active) | 
12 | CCOC(=O)c1ccccc1OCc1cc(C2Nc3ccccc3C(=O)N2c2cccc3ccccc23)ccc1OC (stereo unspecified) | inactive | 
13 | CCCN1C(=O)c2ccccc2NC1c1ccc(OC)cc1O (stereo unspecified) | inactive | 
14 | O=C(CSc1nnc(-c2ccccc2)n1Cc1ccco1)Nc1ccc2c(c1)OCCO2 |  | -0.544% [at 0.00035 µM] (inactive)
15 | Brc1ccc(Oc2nnnn2-c2ccccc2)cc1 |  | -1.07% [at 0.00035 µM] (inactive)
16 | COc1ccc(C2Nc3ccccc3C(=O)N2Cc2ccc(C(F)(F)F)cc2)cc1COc1ccc(NC(C)=O)cc1 (stereo unspecified) | inactive | 
17 | COC(=O)c1cc(NC2c3ccccc3C(=O)N2c2cccnc2)cc(C(=O)OC)c1 (stereo unspecified) |  | -0.103% [at 0.00035 µM] (inactive)
18 | Cc1cc(-n2c(C)cc(C(=O)CSc3nnnn3-c3ccc(Cl)cc3)c2C)no1 |  | 1.18% [at 0.00035 µM] (inactive)
19 | O=C1c2ccccc2NC(c2ccc(O)cc2)N1Cc1ccco1 (stereo unspecified) | inactive | 
20 | COc1ccc(C2Nc3ccccc3C(=O)N2Cc2ccccc2)cc1COc1ccc(Cl)cc1 (stereo unspecified) | inactive | 
21 | COc1cc(OC)c(C(=O)N(Cc2ccco2)Cc2cccs2)cc1OC | inactive | 

Reference: PubChem BioAssay AID933 (National Center for Advancing Translational Sciences (NCATS), 2009)
